Assay results: the supplement of paper PMC3334620
In all, about 33,000 sequences were measured (“E-score (-0.5 to 0.5)”: median about -0.013, highest 2% from about 0.3 on). Many of the other results were omitted from the sample, so the highest values are more common in it than they were.

biological target: T1, Msn1 (UniProt P22148); assay: PBM E-score (8-mer binding enrichment) (E-score (-0.5 to 0.5)); higher = stronger / more preferred TF binding; details: protein concentration: 200 nM; construct: GST-full length
T1 sequence: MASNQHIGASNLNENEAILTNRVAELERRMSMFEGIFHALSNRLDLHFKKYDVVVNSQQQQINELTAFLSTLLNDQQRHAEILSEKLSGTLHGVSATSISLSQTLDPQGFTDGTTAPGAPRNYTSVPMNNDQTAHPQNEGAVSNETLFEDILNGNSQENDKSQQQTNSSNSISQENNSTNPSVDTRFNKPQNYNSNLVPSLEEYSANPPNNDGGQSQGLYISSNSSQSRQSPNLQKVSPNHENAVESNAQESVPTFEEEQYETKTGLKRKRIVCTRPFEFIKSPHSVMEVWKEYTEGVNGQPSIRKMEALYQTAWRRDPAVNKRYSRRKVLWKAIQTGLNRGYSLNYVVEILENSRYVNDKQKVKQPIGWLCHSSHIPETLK
Description: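 Universal 'all 10-mer' protein binding microarrays (Agilent AMADID 015681) probed with GST-tagged S. cerevisiae TFs (full-length or DBD) made by in vitro transcription/translation (PURExpress), about 100-200 nM. Bound TF was detected with fluorescent anti-GST. Each ungapped 8-mer (which stands for itself and its reverse complement) is scored by the PBM enrichment score (E-score), a modified Wilcoxon-Mann-Whitney statistic from -0.5 to +0.5, computed with the Universal PBM Analysis Suite. Scale: above 0.35 generally sequence-specific binding.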

Sequence	PBM E-score
AAATGTGG	0.147
GACCATGC	0.0413
ACGATGTA	0.00548
AGGGGGCG	-0.416
TATGTCGA	0.289
CCATGTCA	0.164
TGGGAGAA	-0.209
GTCTGTGA	0.0908
ATTCCGGG	0.14
ATGTCTCA	0.446
AGGTCACC	-0.0357
TGAGACCA	-0.0631
ATCCATTA	0.0133
ACTGGGCC	-0.0731
GAATTGCC	0.0969
GATAGACC	-0.0609
GATGGAAA	-0.126
CCGTGAGG	-0.283
CACGGCTG	-0.156
CGGGACAC	0.376
CTCTGAGA	-0.0856
ACAAAAAA	0.225
GGGTACAA	0.198
GACGTTAC	0.0854
ACAATGTC	0.452

Sequence	PBM E-score
AATTTTGA	0.161
AAGGACGC	0.167
AGTGGACC	-0.0955
CACCTGAG	-0.0701
ACCAGAGC	-0.124
GACATGAC	0.335
CTAGGACC	-0.0875
ATAACAAT	0.00977
TCGTGACA	0.314
ATGTCGCA	0.38
AGTTGTCC	0.441
CGGGTTGA	-0.255
AGCGAACG	-0.274
TGGACTAA	0.183
GCCTAAAC	0.0003
AATTGTCG	0.362
AGGAGACG	-0.298
ATCCCACA	-0.141
CCTAGACA	0.0613
ACCTTCTC	-0.183
CGTAGCAC	-0.0105
ACTCTCCA	-0.0814
AGATGTTC	0.0457
AGGACACG	0.467
AACGGACT	-0.00389

Sequence	PBM E-score
AATAAAGT	0.209
CATTGCAC	0.0641
ATGTACAC	0.268
TATGGTGA	-0.0581
AATGGTTG	-0.0125
CAGGACAC	0.407
ATTTGCGC	0.104
CAACGGAC	0.121
TTACAAAA	0.12
CAGGGACC	-0.273
ATTAAAAA	0.327
GGGGACAA	0.456
GTATGGAC	0.335
CCATGTAC	0.216
AACATTCC	-0.0175
CTGTCATA	0.0936
ATATCACG	-0.0452
CACCCAAC	-0.201
AAAATTAA	0.187
ACGTTGCC	-0.241
CAACGTTG	0.128
CAGCACTG	-0.226
ACAGCTCG	-0.137
GTACGAAC	0.311
TCGGACGA	0.199

Sequence	PBM E-score
GTACATAA	0.306
GACATGAA	0.308
GCTTCCAA	-0.0663
GCGGGACA	0.359
ATACAATC	-0.0273
ATGTCATC	0.341
CGGCTTAC	0.051
ACGTACAG	-0.0675
TCTGACAA	0.198
AACCTGGT	0.00051
GATTGTAC	0.0546
GAGAAACA	0.0761
AATTAGTG	0.33
CGTTGTTC	0.0573
ATGTCGCG	0.387
ACAAGTCG	0.0205
CTCGGTAC	0.0483
GAAGGACA	0.471
ACGACATG	0.364
ACCTAAAA	0.0426
AGGACCAC	-0.124
CCGAACCC	-0.146
AGACAACT	0.147
ACTATGAA	0.112
GGCGAGGA	-0.0575

Sequence	PBM E-score
AATCGAAT	0.047
TGCACACA	0.0221
GACAATTA	0.426
CATTGTGC	0.0753
CTGGACAA	0.43
AGGACATG	0.484
AGGACTAT	-0.131
GCTGAACA	0.00499
ATTTGCAA	0.103
CCACTTGC	-0.132
GAGTCATC	-0.114
CCTTTGTA	0.163
CTCTGTCC	0.34
GATGACTA	-0.0556
GTGACACA	0.286
AATGACAT	0.42
ATACAATA	0.114
AGGAAATC	0.0408
ATTGTTAA	0.0881
GTGGGACA	0.455
TACGTCCA	0.179
GTCTTGGA	0.0469
GCGCCTAA	0.129
AGTGACAA	0.302
ACCGCGCC	-0.168

Sequence	PBM E-score
CGACTTTA	0.201
ACATTTAG	0.279
ATAAATGG	0.0876
ACACGACA	0.225
AACTTGTG	0.132
GCCATTGA	0.00063
CGACGCCG	0.0839
TAGGGAAA	-0.0483
AAGGACGG	-0.145
CACCTTCG	-0.0896
AACACATG	0.07
CTAAATGC	0.035
CCACAAAA	0.0569
AAGACAGT	0.0956
TATGGAGA	0.0848
CGATTGTA	0.088
ATTAGCAA	0.22
CTACGACC	-0.119
AAAGGACC	-0.105
AAAGACTT	0.0779
GGAGAACA	0.0888
TAGGAACA	0.0697
CTCGGACA	0.44
CGTTTGAC	0.12
CTCAGACC	-0.138

Sequence	PBM E-score
GCCTTTCC	-0.0629
AAGGACGT	0.32
GACAAGTA	0.369
GTTGATTA	0.135
AAGGCTAG	0.0752
AGTTTGTA	0.182
GAAAAGTC	0.326
AGCGACAA	0.301
TACATGTA	0.247
CCAGATTC	-0.389
CTAATGAC	-0.12
CCGGACAA	0.452
ATGGACAT	0.484
GAAACGAA	0.115
CGTAAGGA	-0.0491
AACTTGAT	0.321
ATAACGAT	-0.192
CTTTGTGC	0.058
CAAATTAA	0.0951
GATCCTTA	-0.107
ACGTGAAA	0.119
AGCCAATA	-0.113
